An excerpt weighted towards active compounds, which were near 2.6% of everything screened.
APOBEC3G inh: APOBEC3G (human) deaminase inhibition; Q9HC16; hit rate 0.28% among 330,000; recombinant A3G, ssDNA deamination FAM/TAMRA fluorescence; inhibition, % at 20 µM;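 active means inhibition of at least 40% at 20 µM, with no more than 30% in the related APOBEC3A deaminase screen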;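 further: plate controls were DMSO wells with A3G for no effect and wells lacking A3G enzyme for full effect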
Target sequence (Q9HC16 whole entry, looked up): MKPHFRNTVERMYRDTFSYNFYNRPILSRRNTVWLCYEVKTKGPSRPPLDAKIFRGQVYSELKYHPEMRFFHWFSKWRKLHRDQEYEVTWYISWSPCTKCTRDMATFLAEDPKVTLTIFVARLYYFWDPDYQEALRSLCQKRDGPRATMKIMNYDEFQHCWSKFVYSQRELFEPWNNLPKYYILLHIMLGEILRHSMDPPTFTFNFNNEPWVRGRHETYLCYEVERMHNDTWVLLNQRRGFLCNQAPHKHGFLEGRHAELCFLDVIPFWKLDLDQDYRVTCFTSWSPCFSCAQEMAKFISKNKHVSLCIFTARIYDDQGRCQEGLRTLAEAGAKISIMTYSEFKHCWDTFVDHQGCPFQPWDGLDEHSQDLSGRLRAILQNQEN
PHOSPHO1 block: inhibitors of human PHOSPHO1 phosphatase | inhibition, % at 13.3 µM | recombinant PHOSPHO1, absorbance phosphatase assay | Q8TCT1 | hit rate 1.1% among 290,000; in the data active means inhibition above about 60%
MLLE-PAM2 inh: blocks PAM2 peptide binding to the PABP1 MLLE domain. P11940. GST-MLLE / FITC-PAM2 fluorescence polarization. inhibition, % at 20 µM. hit rate 0.36% among 360,000; in the data active means inhibition above about 35%, passing the limit was not always enough;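 further: plate controls were DMSO wells with GST-MLLE for no effect and wells lacking GST-MLLE protein for full effect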
APOBEC3A inh: inhibitors of human APOBEC3A DNA deaminase; inhibition, % at 20 µM; recombinant A3A, FAM/TAMRA ssDNA deamination fluorescence; P31941; AID 493011; hit rate 0.41% among 330,000;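 active means at least 40% inhibition at 20 µM here, with at most 30% in a related deaminase screen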;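 further: plate controls were A3A with DMSO for no effect and wells lacking A3A enzyme for full effect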
Target sequence (P31941 whole entry, looked up): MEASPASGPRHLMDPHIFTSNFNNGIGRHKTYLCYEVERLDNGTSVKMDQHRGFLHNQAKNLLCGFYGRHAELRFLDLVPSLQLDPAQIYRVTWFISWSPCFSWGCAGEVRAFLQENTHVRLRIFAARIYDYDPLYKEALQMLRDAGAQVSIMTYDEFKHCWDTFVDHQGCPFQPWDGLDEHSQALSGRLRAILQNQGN
eIF4H FP inh: inhibitors of RNA binding by human eIF4H. AID 2012. hit rate 0.94% among 290,000. inhibition, % at 35 µM. Q15056. eIF4H fluorescence polarization binding assay;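 further: calls also rest on retests at 20 µM and on dose response follow-up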
PABP FP inh: blocks human PABP binding to poly(A) RNA. AID 2014. fluorescence polarization. hit rate 1% among 290,000. calls only at 35 µM;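 further: calls also rest on retests at 20 µM and on dose response follow-up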
The depositor's hits bear a star; i = inactive; ? = inconclusive; / = not tested or not shown; + = active, no number. Unless noted, how the calls were made is not given here.

SMILES	APOBEC3G inh	PHOSPHO1 block	MLLE-PAM2 inh	APOBEC3A inh	eIF4H FP inh	PABP FP inh
COc1ccc(C2=CC(c3ccc(F)cc3)n3nnnc3N2)cc1 (stereo unspecified)	2	-3	46*	-1	0	i
Nc1nonc1-c1nc2ccccc2n1CC(=O)N/N=C/c1ccc(-c2cccc(C(=O)O)c2)o1	2	-1	3	17	86*	+
COc1ccc(CN2CCN(C(=O)C3CCN(C(=O)Nc4ccccc4)CC3)CC2)cc1OC	3	/	-19	3	/	/
CN(C)/C=C(/C(=O)c1ccc(Cl)c(Cl)c1)S(C)(=O)=O	-4	-14	7	-2	7	i
O=c1[nH]c(SCc2ccccc2)nc2[nH]ncc12	-2	64*	-12	-1	0	i
O=S1(=O)CC(N2CCCC2)CN1Cc1ccccc1 (stereo unspecified)	/	/	-1	/	/	/
COCc1cc(C)nc(SCc2ccc(Br)cc2)c1C#N	-3	/	-2	-3	/	/
Cc1cc(O)c(C=O)c2c1C(=O)Oc1c(CO)c(O)c3c(c1O2)C(O)OC3=O (stereo unspecified)	84	44	24	100	108*	+
COc1ccc2[nH]cc(CCNC(=O)Nc3ccccc3)c2c1	-4	/	-17	1	-3	i
CC(C)CN(C(=O)COC(=O)CNC(=O)c1ccccc1F)C1CCS(=O)(=O)C1 (stereo unspecified)	6	44	2	5	0	+
Cc1cc(-c2csc(NC(=O)c3cc4ccccc4o3)n2)c(C)n1C	6	-3	-19	0	98*	+
O=C(Cc1cccc2ccccc12)N/N=C/c1ccc(Sc2cccc3cccnc23)o1	-3	80*	/	-15	38	i
Cc1cccc(N=Cc2cc3c(cc2[N+](=O)[O-])OCO3)c1	-2	-135	-9	-2	62*	+
Cc1ccc([N+](=O)[O-])cc1NC(=S)NC(=O)c1cccnc1	-3	29	41*	-2	-5	i
Cc1ccc(NC2OC(C(O)CO)C(O)C2O)cc1[N+](=O)[O-] (stereo unspecified)	-3	36	-1	-1	93*	i
O=C(NC(=S)Nc1ccccc1Cl)c1csnn1	-4	65*	27	-3	1	i
N#Cc1ccc(OCc2c(-c3ccccc3)nnn2CC(=O)O)cc1	/	/	-7	/	/	/
CCCC[n+]1ccn(-c2nc3ccccc3nc2[N-]S(=O)(=O)c2ccccc2)c1	-5	-8	13	-4	3	i
COCCN1Cc2cc3cc(C)ccc3nc2SC1=Nc1cccc(OC)c1	-7	-5	6	0	2	i
CN1CCN(CCCNC(=S)Nc2ccc(F)c(Cl)c2)CC1	-6	28	20	1	2	i
COC(=O)c1ccc2c(=O)sc(N3CCC(C(N)=O)CC3)nc2c1	14	3	44*	-1	-9	i
COc1ccccc1NC(=O)CSc1nc(N)c(C#N)cc1C#N	-2	-42	-73	1	87*	i
Cc1cccn2c(=O)c3cc(C(=O)N(C)C)n(C)c3nc12	-4	2	53*	-1	?	?
COc1c(O)cccc1[C@H](O)C1CCN(CCc2ccc(F)cc2)CC1	-14	/	77*	-6	/	/
COc1ccc(CN(C)C[C@H]2OCc3cnnn3CCCC(=O)N([C@H](C)CO)C[C@@H]2C)cc1	/	/	-2	/	/	/
SMILES	APOBEC3G inh	PHOSPHO1 block	MLLE-PAM2 inh	APOBEC3A inh	eIF4H FP inh	PABP FP inh
Cc1ccc(N2C(=O)/C(=C/c3ccco3)SC2=S)cc1	1	-15	12	7	84	i
CCSCc1nnc(SCC(=O)Nc2nc3ccccc3s2)n1C	9	-42	-113	36	3.0*	+
O=C(/C=C/c1ccco1)c1ccc(NC(=O)C23CC4CC(CC(C4)C2)C3)cc1	0	-11	-12	5	?	+
Cc1ccc2nc3c(c(N)c2c1)CCN3c1ccccc1	-3	-6	-8	1	51*	i
O=[N+]([O-])c1cc2cccnc2c2ncccc12	2	45	-8	2	-8	i
COc1cccc(-c2nc(=S)c3c(n2CCCO)CCCC3)c1	-3	32	41*	-5	12	i
Cn1c2ccccc2c2ccc3c(c21)C(=O)C=CC3=O	/	/	31	/	/	/
Nc1nc(O)c(N=Nc2ccc(S(N)(=O)=O)cc2)c(=O)[nH]1	8	9	/	2	-4	i
Cc1ccc2nc(N3CCN(c4ccccc4F)CC3)c(C=O)c(=O)n2c1	-4	41	17	1	58	+
Cc1cccc2cc(-c3nc4ccc(C(=O)O)cc4[nH]3)c(=O)oc12	-11	46	-8	3	65*	i
CC[C@@]1(O)C(=O)OCc2c1cc1n(c2=O)Cc2cc3c(N)cccc3nc2-1	22	4	-9	12	92*	+
COc1ccc(N2CCN(C3CCCN(S(=O)(=O)c4ccc(C)cc4C)C3)CC2)cc1 (stereo unspecified)	18	10	-11	0	1	i
Cc1cc(NC(=O)C(C)SCC(=O)N(Cc2ccccc2)c2ccccc2)no1 (stereo unspecified)	-7	/	7	1	/	/
c1ccc(Cc2nnc3sc(-c4ccncc4)nn23)cc1	23	80*	42*	3	-1	i
NC(=S)N/N=C/c1c(O)ccc2ccccc12	1	-2	47*	5	4	i
COc1ccc(CCn2cc(C#N)c(=O)[nH]c2=O)cc1OC	1	4	2	-1	-5	i
O=C(c1ccccc1)N1CCN(CC(O)Cn2ccc3ccccc32)CC1 (stereo unspecified)	-5	66*	-7	1	19	i
Cc1cc(C(=O)NCc2ccco2)c2ccccc2n1	-4	20	6	-7	-4	i
O=C(CSc1ccccc1C(=O)O)NC1CCCCCC1	-3	-29	79*	2	3	i
CC(=O)c1csc(CS(=O)(=O)c2ccccn2)n1	-4	61*	6	-3	6	i
CC1CCN(C(=S)c2ccc([N+](=O)[O-])cc2)CC1	-6	55	44*	2	3	i
CCOc1ccc(S(=O)(=O)n2cc(-c3ccccc3)c(N)n2)cc1	-7	1	-1	-2	2	i
O=C(NCCCn1ccnc1)c1ccc(-c2cccc(C(F)(F)F)c2)o1	-4	/	-3	-1	/	/
CSc1ccc(C2Nc3cccc4cccc(c34)N2)cc1	-1	14	0	-7	90*	+
COc1ccc(NC(=O)c2ccc(NCCN3C(=O)CCC3=O)c([N+](=O)[O-])c2)cc1	3	37	-9	10	?	+
CCC(C)NC(=O)c1cc2c(=O)n(CC)c3ccccc3c2s1 (stereo unspecified)	-7	-51	8	-4	-1	i
CC1CCCN(S(=O)(=O)c2ccc3oc(=O)ccc3c2)C1 (stereo unspecified)	-5	38	-1	0	-10	i

From PubChem
